Consider nine compounds from PubChem BioAssay (NCI).

Values joined by “and” are separate entries in the source; they are usually repeats but may differ in a detail not shown here. Equal entries are not always repeated. Compounds without any hit were thinned out: in the full panel of roughly 79,000, 15% have a hit. A structure can be active in one record and inactive in another. Active and inactive are the calls of the source. Rule as the data show it: active = growth inhibition above about 70%; inactive = the rest.

Assay [1] can be described thus: NCI Yeast Anticancer Drug Screen. Data for the rad50 strain (AID 155).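 Also: 0% = growth of vehicle-only cultures of the same strain.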 As to conditions: S. cerevisiae rad50 strain growth inhibition, stronger effect = higher value. An outline of the steps: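 Yeast carrying a defined DNA repair defect were exposed to test compounds, and growth was compared with vehicle-treated controls to give percent inhibition.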
Assay [2] in a line: NCI Yeast Anticancer Drug Screen. Data for the mec2-1 strain (AID 157). As to conditions: S. cerevisiae mec2-1 strain, stronger effect = higher value. An outline of the steps:
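Readout is yeast growth inhibition, normalised to vehicle-treated controls, in the mec2-1 strain exposed to compound.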

A short description of assay [3]: NCI Yeast Anticancer Drug Screen. Data for the sgs1 mgt1 strain (AID 161).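 Also: 0% = growth of cultures given vehicle only.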 As to conditions: S. cerevisiae sgs1 mgt1 strain, stronger effect = higher value. The essentials: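 Yeast cells carrying a defined DNA-repair defect were exposed to test compounds. Growth inhibition was measured relative to vehicle-treated controls.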
A short description of assay [4]: NCI Yeast Anticancer Drug Screen. Data for the cln2 rad14 strain (AID 165).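 Also: 0% = growth equal to vehicle treated cultures.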 As to conditions: S. cerevisiae cln2 rad14 strain, stronger effect = higher value. An outline of the steps: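 Relative to vehicle controls, growth inhibition of compound-treated cln2 rad14 yeast was recorded.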
Assay [5] is described as follows: NCI Yeast Anticancer Drug Screen. Data for the bub3 strain (AID 167). As to conditions: S. cerevisiae bub3 mutant strain, stronger effect = higher value. An outline of the steps:
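Compounds were applied to a genetically altered yeast strain carrying a cell-cycle control defect. Growth inhibition was scored against vehicle-treated controls.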

Assay [6] is described as follows: NCI Yeast Anticancer Drug Screen. Data for the mlh1 rad18 strain (AID 175). As to conditions: S. cerevisiae mlh1 rad18 strain growth inhibition, stronger effect = higher value. The essentials: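 Test agents were incubated with a yeast strain of defined genotype (DNA damage repair defect). Inhibition of growth was derived by comparison with vehicle-exposed cultures.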
Setting [7] is: at 5.0 µM (retest, dose inferred, filed as 0.5).
The mark [8] stands for this setting: at 50.0 µM (retest, dose inferred, filed as 5.0).

On to `[Br][Cd][Br].c1ccc([PH+](c2ccccc2)c2ccccc2)cc1.c1ccc([PH+](c2ccccc2)c2ccccc2)cc1`, for which the growth inhibition in assay [1] (setting [7]) is 29% (inactive); in assay [1] (setting [8]), 95% (active); in assay [1] (at 50.0 µM), 97.5% (active); in assay [2] (setting [7]), 20% (inactive); in assay [2] (setting [8]), 84% (active); in assay [2] (at 50.0 µM) it was 89.5% (active). For the same compound, the growth inhibition in assay [3] (setting [7]) was 18% (inactive); in assay [3] (setting [8]), 55% (inactive); in assay [3] (at 50.0 µM) it was 94.9% (active); in assay [4] (setting [7]), 4% (inactive); in assay [4] (setting [8]) it was 89% (active); in assay [4] (at 50.0 µM), 92.4% (active). Moreover, the growth inhibition in assay [5] (setting [7]) was 21% (inactive); in assay [5] (setting [8]) it was 93% (active); in assay [5] (at 50.0 µM), 92.5% (active); in assay [6] (setting [7]), 18% (inactive); in assay [6] (setting [8]), 92% (active); in assay [6] (at 50.0 µM), 94.7% (active).
As to `S=P(Nc1ccccc1)(Nc1ccccc1)Nc1ccccc1`, the growth inhibition in assay [1] (setting [7]) was 21% (inactive); in assay [1] (setting [8]), 94% (active); in assay [1] (at 50.0 µM), 96.8% (active); in assay [2] (setting [7]), 18% (inactive); in assay [2] (setting [8]) it was 94% (active); in assay [2] (at 50.0 µM), 98% (active). For the same compound, the growth inhibition in assay [3] (setting [7]) is 12% (inactive); in assay [3] (setting [8]) it was 95% (active); in assay [3] (at 50.0 µM) it was 96.8% (active); in assay [4] (setting [7]), 7% (inactive); in assay [4] (setting [8]), 94% (active); in assay [4] (at 50.0 µM), 97.7% (active). Also, the growth inhibition is 19% (inactive) in assay [5] (setting [7]); 92% (active) in assay [5] (setting [8]); 98.2% (active) in assay [5] (at 50.0 µM); 23% (inactive) in assay [6] (setting [7]); 94% (active) in assay [6] (setting [8]); 96.8% (active) in assay [6] (at 50.0 µM).
Turning to `C[CH2][Sn]([Cl])([Cl])[CH2]C`, the growth inhibition was 20% (inactive) and 26% (inactive) in assay [1] (setting [7]); 58% (inactive) and 79% (active) in assay [1] (setting [8]); 70.3% (active) and 68.2% (inactive) in assay [1] (at 50.0 µM); 10% (inactive) and 16% (inactive) in assay [2] (setting [7]); 75% (active) and 85% (active) in assay [2] (setting [8]); 53.3% (inactive) and 77.2% (active) in assay [2] (at 50.0 µM). For the same compound, the growth inhibition in assay [3] (setting [7]) is 12% (inactive) and 21% (inactive); in assay [3] (setting [8]) it was 50% (inactive) and 68% (inactive); in assay [3] (at 50.0 µM), 55.9% (inactive) and 44.2% (inactive); in assay [4] (setting [7]), 2% (inactive) and 31% (inactive); in assay [4] (setting [8]), 42% (inactive) and 35% (inactive); in assay [4] (at 50.0 µM), 53.9% (inactive) and 48.2% (inactive). Further, the growth inhibition is 17% (inactive) and 11% (inactive) in assay [5] (setting [7]); 69% (inactive) and 58% (inactive) in assay [5] (setting [8]); 48.5% (inactive) and 41.8% (inactive) in assay [5] (at 50.0 µM); 19% (inactive) and 30% (inactive) in assay [6] (setting [7]); 45% (inactive) and 81% (active) in assay [6] (setting [8]); 33.9% (inactive) and 23.1% (inactive) in assay [6] (at 50.0 µM).
Turning to `C=C(C)C(=O)OC1CCC2(C)C(CCC3C2CCC2(C)C(c4ccc(=O)oc4)CC4OC432)C1` (configuration not stated), the growth inhibition is 7% (inactive) in assay [1] (setting [7]); 67% (inactive) in assay [1] (setting [8]); 71.9% (active) in assay [1] (at 50.0 µM); 7% (inactive) in assay [2] (setting [7]); 48% (inactive) in assay [2] (setting [8]); 66.7% (inactive) in assay [2] (at 50.0 µM). In addition, the growth inhibition was -10% (inactive) in assay [3] (setting [7]); 57% (inactive) in assay [3] (setting [8]); 63.8% (inactive) in assay [3] (at 50.0 µM); 26% (inactive) in assay [4] (setting [7]); 64% (inactive) in assay [4] (setting [8]); 60.2% (inactive) in assay [4] (at 50.0 µM). Besides, the growth inhibition is 16% (inactive) in assay [5] (setting [7]); 80% (active) in assay [5] (setting [8]); 71.3% (active) in assay [5] (at 50.0 µM); 21% (inactive) in assay [6] (setting [7]); 73% (active) in assay [6] (setting [8]); 63.9% (inactive) in assay [6] (at 50.0 µM).
For `C[CH2][Pb]([CH2]C)([CH2]C)[n]1cnc2ccccc21`, the growth inhibition in assay [1] (setting [7]) was 4% (inactive); in assay [1] (setting [8]), 87% (active); in assay [1] (at 50.0 µM), 66% (inactive); in assay [2] (setting [7]) it was 2% (inactive); in assay [2] (setting [8]), 98% (active); in assay [2] (at 50.0 µM), 74% (active). Further, the growth inhibition in assay [3] (setting [7]) was 5% (inactive); in assay [3] (setting [8]), 97% (active); in assay [3] (at 50.0 µM) it was 82.2% (active); in assay [4] (setting [7]), -3% (inactive); in assay [4] (setting [8]), 62% (inactive); in assay [4] (at 50.0 µM) it was 41.8% (inactive). Further, the growth inhibition was 2% (inactive) in assay [5] (setting [7]); 97% (active) in assay [5] (setting [8]); 80.3% (active) in assay [5] (at 50.0 µM); 4% (inactive) in assay [6] (setting [7]); 98% (active) in assay [6] (setting [8]); 79% (active) in assay [6] (at 50.0 µM).
Regarding `CCC[CH2][Sn]([Cl])([CH2]Cl)[CH2]CCC`, the growth inhibition is 97% (active) in assay [1] (setting [7]); 99% (active) in assay [1] (setting [8]); 99% (active) in assay [1] (at 50.0 µM); 99% (active) in assay [2] (setting [7]); 100% (active) in assay [2] (setting [8]); 99.2% (active) in assay [2] (at 50.0 µM). Also, the growth inhibition is 98% (active) in assay [3] (setting [7]); 99% (active) in assay [3] (setting [8]); 99.4% (active) in assay [3] (at 50.0 µM); 98% (active) in assay [4] (setting [7]); 98% (active) in assay [4] (setting [8]); 99.3% (active) in assay [4] (at 50.0 µM). Further, the growth inhibition was 98% (active) in assay [5] (setting [7]); 99% (active) in assay [5] (setting [8]); 99.3% (active) in assay [5] (at 50.0 µM); 99% (active) in assay [6] (setting [7]); 99% (active) in assay [6] (setting [8]); 99.2% (active) in assay [6] (at 50.0 µM).
As to `O=[N+]([O-])c1cc([N+](=O)[O-])c2cccnc2c1O`, the growth inhibition in assay [1] (setting [7]) is -4% (inactive); in assay [1] (setting [8]) it was 3% (inactive); in assay [1] (at 50.0 µM), 98.6% (active); in assay [2] (setting [7]) it was -10% (inactive); in assay [2] (setting [8]) it was -10% (inactive); in assay [2] (at 50.0 µM), 98.3% (active). Also, the growth inhibition in assay [3] (setting [7]) is -3% (inactive); in assay [3] (setting [8]), 11% (inactive); in assay [3] (at 50.0 µM) it was 97.5% (active); in assay [4] (setting [7]), 2% (inactive); in assay [4] (setting [8]) it was -2% (inactive); in assay [4] (at 50.0 µM), 94.3% (active). In addition, the growth inhibition in assay [5] (setting [7]) is -7% (inactive); in assay [5] (setting [8]) it was -11% (inactive); in assay [5] (at 50.0 µM), 98% (active); in assay [6] (setting [7]) it was -4% (inactive); in assay [6] (setting [8]), -7% (inactive); in assay [6] (at 50.0 µM), 96.8% (active).
In the case of `[Br][Sn]([CH]1CCCCC1)([CH]1CCCCC1)[CH]1CCCCC1`, the growth inhibition in assay [1] (setting [7]) was 98% (active); in assay [1] (setting [8]), 99% (active); in assay [1] (at 50.0 µM), 98.6% (active); in assay [2] (setting [7]), 100% (active); in assay [2] (setting [8]), 100% (active); in assay [2] (at 50.0 µM) it was 99.1% (active). The growth inhibition in assay [3] (setting [7]) was 99% (active); in assay [3] (setting [8]), 99% (active); in assay [3] (at 50.0 µM), 98.5% (active); in assay [4] (setting [7]) it was 57% (inactive); in assay [4] (setting [8]), 98% (active); in assay [4] (at 50.0 µM) it was 98.5% (active). Further, the growth inhibition was 23% (inactive) in assay [5] (setting [7]); 99% (active) in assay [5] (setting [8]); 98.5% (active) in assay [5] (at 50.0 µM); 99% (active) in assay [6] (setting [7]); 99% (active) in assay [6] (setting [8]); 98.8% (active) in assay [6] (at 50.0 µM).
For the compound `[O]=[Sb][c]1ccc(Cl)cc1`, the growth inhibition was 5% (inactive) in assay [1] (setting [7]); 42% (inactive) in assay [1] (setting [8]); 96.7% (active) in assay [1] (at 50.0 µM); 3% (inactive) in assay [2] (setting [7]); 36% (inactive) in assay [2] (setting [8]); 85.5% (active) in assay [2] (at 50.0 µM). Besides, the growth inhibition is 1% (inactive) in assay [3] (setting [7]); 56% (inactive) in assay [3] (setting [8]); 99.1% (active) in assay [3] (at 50.0 µM); 0% (inactive) in assay [4] (setting [7]); 19% (inactive) in assay [4] (setting [8]); 54.3% (inactive) in assay [4] (at 50.0 µM). Also, the growth inhibition was 4% (inactive) in assay [5] (setting [7]); 48% (inactive) in assay [5] (setting [8]); 87.7% (active) in assay [5] (at 50.0 µM); 3% (inactive) in assay [6] (setting [7]); 35% (inactive) in assay [6] (setting [8]); 93.3% (active) in assay [6] (at 50.0 µM).
